Drawing on PMC8384837, “Expanding the binding specificity for RNA recognition by a PUF domain”, this text covers binding signal for three sequences.

The test deals with PUM1 PUF domain R4-CCG (Homo sapiens, UniProt Q14671 828-1176, N971C;H972C;Q975G). Put plainly: yeast three-hybrid, YBZ-1, SC-Leu-His + 0.5 mM 3-AT, 4 days. The following applies: tags: N-Gal4 AD-HA kept; label: inside an RPR1-promoter hybrid RNA with tandem MS2 sites; ssRNA. In outline: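 The interaction score is the log change in variant frequency from input to selection. Scores were computed in log2 with a pseudocount of 1 for absent variants, using Illumina sequencing of PCR-amplified repeat regions. The input came from four days on SC-Leu and the selection from four days on SC-Leu-His + 0.5 mM 3-AT. The cells were strain YBZ-1 (LexA–MS2 coat fusion, HIS3 reporter) co-expressing Pumilio-1 PUF domain libraries and matching RNA elements from a centromeric plasmid.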
For the sequence “GGCUAGAACUAGUGGAUCCCCCGGCGCCCGGCGGCUCGAGCCCGGGUAAGUGUAUAUAGUCUGCAUGCCGCCGGGCGCCAUGCCUGCAGGUCGACUCUAGAAAACAUG”, the binding signal was 1.84 log2 enrichment (interaction score).

Consider “GGCUAGAACUAGUGGAUCCCCCGGCGCCCGGCGGCUCGAGCCCGGGUAAGUGUAAAUAGUCUGCAUGCCGCCGGGCGCCAUGCCUGCAGGUCGACUCUAGAAAACAUG”, for which the binding signal was 2.6 log2 enrichment (interaction score).

Turning to “GGCUAGAACUAGUGGAUCCCCCGGCGCCCGGCGGCUCGAGCCCGGGUAAGUGUACAUAGUCUGCAUGCCGCCGGGCGCCAUGCCUGCAGGUCGACUCUAGAAAACAUG”, the binding signal is 0.76 log2 enrichment (interaction score).
